Inconclusive results are not listed. The source made the active and inactive calls. The call rests on the fitted dose curve; in most records, active means well fitted inhibition curve with a large enough effect; inconclusive means small, poorly fitted or top-dose-only effect; inactive means flat fitted curve, though single readings scatter. Residues, ends and D or L forms follow the SMILES beside them.

Experimental findings from PubChem BioAssay (NCATS) are described below.

In this experiment the test system is CRL-7250. Put plainly: qHTS assay to identify novel small-molecules to repurpose for Merkel cell carcinoma treatment (AID 1296009). Further: nearly all actives have a fitted effect of over 60% in size. The conditions noted are these: MCC and control cell lines, CellTiter-Glo viability, 72 h; at 44.8 µM (top of the series) unless noted. The method, boiled down: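 After compound transfer in DMSO, plates were kept 72 hr at 37 degree celsius. Luminescent ATP signal from CellTiter-Glo served as viability measure, normalized against DMSO and no-cell controls.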
In the case of `CCOC(=O)Oc1ccc(CCNC(=O)[C@H](CCSC)NC(C)=O)cc1OC(=O)OCC`, the result was inactive. Regarding `COc1cc(C(=O)NS(=O)(=O)c2ccccc2C)ccc1Cc1cn(C)c2ccc(NC(=O)OC3CCCC3)cc12`, the molecule was classed as inactive. On to `Nc1ncnc2c1ncn2[C@@H]1O[C@H](CO)[C@@H](O)[C@H]1O`, for which the call was inactive. To `Cc1ncc([N+](=O)[O-])n1CC(C)O` (centres undefined) belongs “inactive”; to `NC(=O)NC1N=C([O][Al])NC1=O` (centres undefined), “inactive”; to `CC(C(=O)O)c1ccc2c(c1)CC(=O)c1ccccc1S2` (centres undefined), “inactive”. With `O=P(O)(O)C(O)(Cn1ccnc1)P(=O)(O)O`, the outcome was “inactive [at 17.4 µM]”.

On to `CC(C)(Oc1ccc(Cl)cc1)C(=O)O`, for which the molecule was called inactive. In the case of `NC(=O)NC1NC(=O)NC1=O` (centres undefined), the molecule was called inactive. Take `CCCCCCCCCCC[C@@H](C[C@@H]1OC(=O)[C@H]1CCCCCC)OC(=O)[C@H](CC(C)C)NC=O`: the molecule was called inactive. On to `CCCCOCCOC(=O)c1cccnc1`, for which the molecule was called inactive.

With `CCCCOC(=O)c1ccc(N)cc1`, the result was inactive. For the molecule `CCC1=C(C)CN(C(=O)NCCc2ccc(S(=O)(=O)NC(=O)NC3CCC(C)CC3)cc2)C1=O` (centres undefined), the result was inactive. With `COc1ccc2c(c1)c(CC(=O)OC/C=C(\C)CC/C=C(\C)CCC=C(C)C)c(C)n2C(=O)c1ccc(Cl)cc1` the entry was “inactive”; with `Cc1ccc(S(=O)(=O)NC(=O)NC2CCCCC2)cc1`, “inactive”; with `C[C@]12C=CC(=O)C=C1CC[C@@H]1[C@@H]2C(=O)C[C@@]2(C)[C@H]1CC[C@]2(O)C(=O)CO`, “inactive [at 17.4 µM]”. As for `Cc1c(N(C)CS(=O)(=O)O)c(=O)n(-c2ccccc2)n1C`, the molecule was classed as inactive.

Turning to `Cc1cc(O)c2c(O)c3c(O)cccc3cc2c1`, the result was inactive. On to `Cc1cc(C(C#N)c2ccc(Cl)cc2)c(Cl)cc1NC(=O)c1cc(I)cc(I)c1O` (centres undefined), for which the result was inactive. Regarding `O=C(N[C@H](CO)[C@H](O)c1ccc([N+](=O)[O-])cc1)C(Cl)Cl`, the result was inactive.

`O=[N+]([O-])c1cncn1CCN1CCOCC1`: the molecule was called inactive. With `CC(C)(Sc1cc(C(C)(C)C)c(O)c(C(C)(C)C)c1)Sc1cc(C(C)(C)C)c(O)c(C(C)(C)C)c1`, the molecule was called inactive. In the case of `CC(=O)Nc1ccc(/C=N/NC(N)=S)cc1`, the call was inactive.

Take `CS(=O)(=O)c1ccc([C@@H](O)[C@@H](CF)NC(=O)C(Cl)Cl)cc1`: the molecule was classed as inactive. With `O=C1O[C@H](CO)[C@@H](O)[C@H](O)[C@H]1O`, the result was inactive.

Take `COC(=O)[C@H](Cc1ccccc1)NC(=O)[C@@H](N)CC(=O)O` (H-Asp-Phe-OMe): the molecule was called inactive. Regarding `NNC(=O)c1ccncc1`, the call was inactive. Regarding `Nc1ncnc2c1ncn2[C@@H]1O[C@H](COP(=O)(O)O)[C@@H](O)[C@H]1O`, the result was inactive. To `CC(C)OC(=O)OCOP(=O)(CO[C@H](C)Cn1cnc2c(N)ncnc21)OCOC(=O)OC(C)C` belongs “inactive”; to `Nc1cc(=O)[nH]c(N)n1`, “inactive”. With `CC[N+](CC)(CCNC(=O)C(=O)NCC[N+](CC)(CC)Cc1ccccc1Cl)Cc1ccccc1Cl` the entry was “inactive”; with `COc1ccccc1OCC(O)CO` (centres undefined), “inactive”; with `CC[C@]12CCCN3CCc4c(n(c5ccccc45)[C@@](O)(C(=O)OC)C1)[C@@H]32`, “inactive”. With `CC[N+](C)(CC)CCOC(=O)C1c2ccccc2Oc2ccccc21` the entry was “inactive”; with `Cc1onc(-c2ccccc2)c1-c1ccc(S(N)(=O)=O)cc1`, “inactive”. On to `CN1CCN(C(=O)C2CCCCC2)CC1`, for which the call was inactive. As to `CCCCCCCC/C=C/C(=O)O`, the outcome was inactive. With `CC(=O)[C@H]1CC[C@H]2[C@@H]3C[C@H](C)C4=CC(=O)CC[C@]4(C)[C@H]3[C@@H](O)C[C@]12C` the entry was “inactive”.

`Cn1c(=O)c2[nH]c(Br)nc2n(C)c1=O`: the result was inactive.
